# This excerpt belongs to a sample that is enriched for hits.
# RE007 growth inh: qHTS Assay for Inhibitors of the HIV-1 protein Vpr. S. pombe RE007 Vpr strain, BacTiter-Glo ATP luminescence, 24 h. actives 0.21% (n = 360,000). AID 651644, 2012. Potency, µM (doses to about 92.2 µM), for inactives: at the top dose activity change, negative = less growth, usual class: inhibitors; active means well fitted falling curve with a large enough effect; inconclusive means small, poorly fitted or top-dose-only effect; inactive means no such curve, though single readings can be large or run the other way; further: potency means the concentration at half of the fitted maximal effect; on the % scale 0 is the no-effect control and ±100 the full control effect; nearly all actives have a fitted effect of over 50% in size
#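 Fission yeast strain RE007, carrying one chromosomally integrated HIV-1 vpr copy, was seeded at OD 0.01 in PMG+AL medium with 23 nL pinned compound. After 24 h at 30 °C and 99% humidity, viability was read by BacTiter-Glo luminescence.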
# Giardia FBPA inh: qHTS Assay for Inhibitors of Fructose-1,6-bisphosphate Aldolase from Giardia Lamblia; actives 0.71% (n = 290,000); purified Giardia FBPA; A8B2U2; Potency, µM (top dose mostly 59.6 µM), for inactives: at the top dose activity, negative = inhibition, most hits filed as inhibitors; further: potency means the concentration at half of the fitted maximal effect; on the % scale 0 is the no-effect control and ±100 the full control effect; nearly all actives have a fitted effect of over 55% in size
# Target sequence (A8B2U2 whole entry, looked up): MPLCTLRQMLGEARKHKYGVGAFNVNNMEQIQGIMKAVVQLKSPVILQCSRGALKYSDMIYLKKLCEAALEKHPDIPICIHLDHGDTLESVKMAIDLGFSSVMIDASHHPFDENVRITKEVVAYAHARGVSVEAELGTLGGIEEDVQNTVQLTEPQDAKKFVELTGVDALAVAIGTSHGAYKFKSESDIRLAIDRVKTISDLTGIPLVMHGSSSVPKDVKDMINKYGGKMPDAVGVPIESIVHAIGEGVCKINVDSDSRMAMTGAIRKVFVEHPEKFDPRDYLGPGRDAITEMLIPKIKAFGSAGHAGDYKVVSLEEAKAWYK
#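 Giardia FBPA (40 nM reagent) was preincubated 10 min at RT with compound (up to 57.5 uM final), then substrate plus GAPDH/TPI/NAD/arsenate coupling system with diaphorase/resazurin was added; resorufin fluorescence (525/598 nm) was read after 20 min.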
# Shiga toxin inh: A qHTS for Small Molecule Inhibitors of Shiga Toxin; Vero cells, Shiga toxin protein synthesis inhibition reporter; inhibition, % at 38.7 µM; actives 9.2% (n = 290,000); AID 2315, 2010; in the data active means inhibition mostly above about 28%, no sharp cut-off; inactive means mostly below about 43%; further: 0% is about no effect
# TbPYK inhibitor: qHTS of Trypanosoma Brucei Inhibitors. pyruvate kinase (Trypanosoma brucei), Q57TT1. TbPYK enzyme, Kinase-Glo Plus ATP luminescence, 45 min. Potency, µM (doses to about 76.8 µM), without a hit: at the highest dose activity, negative = inhibition, most hits filed as inhibitors. actives 0.12% (n = 410,000). AID 624173, 2012; further: potency means the concentration at half of the fitted maximal effect; on the % scale 0 is the no-effect control and ±100 the full control effect; nearly all actives have a fitted effect of over 50% in size
#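 Luminescent Kinase-Glo Plus end-point after 45 min room-temperature reaction of T. brucei pyruvate kinase started with 130 uM ADP (final). Buffer TEA 50 mM pH 7.2 with KCl, MgCl2, BSA, Tween-20; titration-based qHTS with fitted concentration-effect curves.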
# LmPK inh: qHTS Assay for Inhibitors of Leishmania Mexicana Pyruvate Kinase (LmPK); Q27686; actives 0.37% (n = 290,000); Potency, µM (titrated, usually from 57.5 µM), inactives show top-dose activity change, negative = inhibition, usual class: inhibitors; purified LmPK, Kinase-Glo ATP luminescence, 1 h; further: potency means the concentration at half of the fitted maximal effect; on the % scale 0 is the no-effect control and ±100 the full control effect
# Target sequence (Q27686 whole entry, looked up): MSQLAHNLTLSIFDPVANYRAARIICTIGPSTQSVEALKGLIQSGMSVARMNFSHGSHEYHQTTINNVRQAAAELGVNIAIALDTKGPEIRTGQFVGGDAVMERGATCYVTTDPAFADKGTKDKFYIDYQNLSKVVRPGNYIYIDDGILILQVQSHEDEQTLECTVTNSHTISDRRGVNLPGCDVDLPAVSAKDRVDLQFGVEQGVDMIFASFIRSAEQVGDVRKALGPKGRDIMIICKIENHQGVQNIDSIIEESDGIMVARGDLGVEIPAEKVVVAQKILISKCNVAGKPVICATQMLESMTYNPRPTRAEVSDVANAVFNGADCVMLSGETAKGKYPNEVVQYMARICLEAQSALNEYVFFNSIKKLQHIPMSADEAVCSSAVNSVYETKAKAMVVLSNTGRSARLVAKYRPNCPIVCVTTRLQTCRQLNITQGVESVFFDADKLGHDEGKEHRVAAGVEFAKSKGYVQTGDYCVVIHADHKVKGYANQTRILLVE
#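 Screened at intermediate enzyme activity to detect both inhibitors and activators: LmPK at 0.1 nM, with a 0.5 nM enzyme column as activation reference. PEP 0.5 mM, ADP 0.1 mM; ATP detected by luminescence after 1 h.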
# Cycloheximide cs: Cycloheximide Counterscreen for Small Molecule Inhibitors of Shiga Toxin. cell reporter, cycloheximide protein synthesis inhibition counterscreen. max response, %. actives 12% (n = 300,000); in the data active means max response mostly above about 13%, no sharp cut-off; inactive means mostly below about 14%; further: read at 38.3 µM for the half of the compounds with a filed dose; 0% is about no effect
# * = called active by the depositor; ? = inconclusive; nt = no result shown; ! = a repeat was not active; [ ] = dose if it differs, or a comment. Unless noted, the call rests on the fitted dose curve; in most records, active means well fitted curve in the direction sought with a large enough effect; inconclusive means small, poorly fitted or top-dose-only effect, or another doubt; inactive means no such curve, though single readings can be large; an effect the other way counts as inactive or inconclusive.
SMILES,RE007 growth inh,Giardia FBPA inh,Shiga toxin inh,TbPYK inhibitor,LmPK inh,Cycloheximide cs
CCSc1nnc(NC(=O)c2ccc3c(c2)OCO3)s1,1.0%,-18.6%,66.6*,-13.2%,-7.7%,44.9*
Cc1cc(C)cc(-n2cc[nH]c2=S)c1,7.7%,-15.0%,14.9,?,-21.2%,-3.2
CC(=O)Nc1ccc(NC(=O)CCOc2ccccc2C)cc1,25.9%,nt,24.2,6.6%,-3.6%,-2.9
CCC(/C=C1\Sc2ccc(OC)cc2N1CCO)=C\c1sc2ccc(OC)cc2[n+]1CCO,?,?,-2.8,?,14.1µM*,-4.7
CCOC(=O)CSc1nnc(NC(=O)c2ccc3c(c2)OCO3)s1,0.6%,nt,25.9,4.7%,-14.6%,-3.2
CCOC(=O)c1c(-c2ccc(-c3ccccc3)cc2)csc1NC(=O)CCN1CCOCC1,-1.1%,0.0%,-9.8,-4.9%,-1.0%,-3.7
CC(=O)c1sc(N/N=C/c2cccc([N+](=O)[O-])c2)nc1C,-5.7%,3.9%,33.4,0.0%,2.8%,2.5
O=C(Nc1cccnc1Cl)c1cc(-c2ccc(F)cc2)on1,-2.7%,5.1%,13.6,2.7%,-4.2%,10.2
O=C(CN(C(=O)c1csnn1)c1ccc(Cl)cc1)NC1CCCC1,-4.7%,-1.3%,8.3,1.4%,7.4%,-4.1
CCCCSCCCNC(=O)c1cn(CC)c2ccc(S(=O)(=O)N(C)C3CCCCC3)cc2c1=O,nt,nt,nt,-10.8%,nt,nt
COc1cc(OC)c(-c2cc(C(=O)NCc3ccc(F)cc3)c3c(-c4ccccc4)[nH]nc3n2)cc1OC,nt,nt,nt,2.3%,nt,nt
CS(=O)(=O)c1cccc(NC(=O)c2ccc(Cl)c(Cl)c2)c1,3.8%,-2.1%,54.4*,-3.3%,0.0%,17.5
O=c1c2ccccc2ncn1CCCSc1ccc(Cl)cc1,-26.1%,1.7%,-4.6,-7.0%,-0.7%,-2.6
Cc1cc([N+](=O)[O-])ccc1NC(=O)c1csc(C)c1C,-3.5%,-15.3%,98.6*,8.5%,-2.5%,63.4*
C=CCn1c(-c2ccccc2)n[nH]c1=S,?,-19.4%,12.4,?,-13.6%,-0.9
Cc1cccc(N(C)C(=S)Oc2ccc3ccccc3c2)c1,19.1%,-22.9%,49.4*,1.1%,3.0%,27.8*
Cc1cnc(NC(=O)/C=C/c2ccc(Br)o2)s1,-9.5%,1.5%,80.6*,-2.1%,-2.0%,15.8*
Cc1ccc(Cl)cc1N1CCN(C(=O)C2CCN(S(=O)(=O)Cc3ccccc3)CC2)CC1,nt,nt,nt,-7.6%,nt,nt
CC(CNC(=O)CCc1cn(Cc2ccccc2Cl)c2ccccc12)c1ccccc1 (centres undefined),nt,nt,nt,-0.7%,nt,nt
Cc1nnc(NCc2ccccc2)c2c1nnn2Cc1ccccc1Cl,nt,nt,nt,4.0%,nt,nt
CCCn1c(=O)c(C(=O)Nc2ncccc2O)c(O)c2ccccc21,-10.0%,?,9.4,-1.6%,-1.7%,0.8
CCOC(=O)/C=C/C(=O)Nc1nccs1,-29.4%,7.6%,19.5,5.2%,1.9%,14.9*
COc1ccc(C(=O)Nc2ccc(Cl)c(Cl)c2)c(OC)n1,-7.9%,-6.3%,45.4*,-12.3%,3.3%,20.7*
Cc1cc2c(cc1S(=O)(=O)Nc1cc(C(F)(F)F)cc(C(F)(F)F)c1)OCC(=O)N2,nt,nt,nt,1.4%,nt,nt
COc1ccccc1C1=NOC(C)(c2nnc(Cc3ccccc3)o2)C1 (centres undefined),-7.3%,nt,nt,-0.5%,nt,nt
SMILES,RE007 growth inh,Giardia FBPA inh,Shiga toxin inh,TbPYK inhibitor,LmPK inh,Cycloheximide cs
Cc1cc(-c2n[nH]c(=S)n2Cc2ccccc2)cs1,10.7%,10.5%,15.5,3.55µM*,?,-1.5
c1ccc2c(c1)ncn2CCn1cnc2ccccc21,0.2%,-4.6%,-17.6,0.4%,14.7%,-3.1
CC1(C)CCC(=O)N2CC[C@H]3C[C@H](OC(=O)Nc4ccc(Br)cc4)C[C@@H]1[C@H]32,1.3%,1.1%,19.0,-0.7%,-0.4%,21.8*
c1ccc2c(N3CCOCC3)nc(-c3ccoc3)nc2c1,nt,1.7%,nt,nt,nt,nt
O=c1c2ccccc2ncn1CCCSc1ccccc1,-10.0%,3.4%,23.6,-1.9%,-4.4%,9.6*
COc1ccc(CNC(=O)c2ccc3c(c2)nc2n3CCC(C)C2)c(OC)c1 (centres undefined),nt,nt,nt,-2.1%,nt,nt
Cc1occc1C(=O)Nc1ccc(Br)cc1F,-19.5%,3.8%,52.2*,-8.0%,-13.8%,50.9*
O=C(CSc1ccccc1)Nc1ccccc1C(=O)O,-17.8%,3.2%,87.5*,-0.3%,-17.2%,27.1*
O=C1c2[nH]nc(-c3ccccc3O)c2C(c2ccccc2F)N1Cc1ccncc1 (centres undefined),nt,nt,nt,-3.5%,nt,nt
CSc1ncccc1C(=O)OCC(=O)c1cccc(Br)c1,-2.5%,-2.8%,17.0,1.1%,-0.3%,11.7
CC(C)c1nnc(NC(=O)c2ccc3c(c2)OCO3)s1,-2.2%,-11.1%,125.2*,0.0%,-2.8%,39.9*
Cc1ccc(/C=C/C(=O)Nc2ccc(N(C)C)cc2)o1,-16.9%,-14.5%,84.7*,-22.5%,-8.7%,38.1*
Cn1ccsc1=NC(=O)c1ccc(S(C)(=O)=O)cc1,-0.6%,9.5%,36.7*,-2.9%,-21.5%,14.0
O=C(Nc1scc(-c2ccc(Br)cc2)c1C(=O)O)c1ccccc1F,10.1%,nt,nt,0.5%,nt,nt
CC(C)Sc1nnc(NC(=O)c2ccc3c(c2)OCO3)s1,0.2%,nt,56.0*,-5.9%,-3.3%,24.5*
O=C(Nc1ccccc1)C1=C[C@H](C2CCCCC2)C[C@H](OCc2ccc(CO)cc2)O1,-5.8%,-12.1%,55.1*,0.6%,3.9%,43.4*
COC(=O)c1sc(-c2ccc(Cl)cc2)cc1NC(=O)c1ccccc1C(=O)O,14.4%,20.4%,72.0*,-2.5%,-1.5%,31.3*
O=C(Nc1ccc(Cl)cc1)/C(=C/c1cccc(O)c1)c1nc2ccccc2s1,-2.8%,-5.1%,154.0*,-6.8%,1.4%,94.7*
Cc1ccc(/C=C/C(=O)Nc2nnc(SCc3ccc(C#N)cc3)s2)o1,3.6%,3.3%,-9.7,-5.5%,-1.6%,-1.4
Cc1ccc(/C=C/C(=O)Nc2nccs2)o1,5.1%,?,108.3*,?,-23.3%,55.2*
CC(=O)c1sc(N/N=C/c2cccc(O)c2)nc1C,3.7%,-11.6%,49.8*,-3.2%,0.4%,39.6*
O=C(O)c1ccc(NNC(=S)Nc2cc(C(F)(F)F)ccc2Cl)cc1,-6.4%,?,59.5*,-9.7%,3.1%,36.1*
CCOc1ccc(-c2cc(NC(=O)c3c(F)cccc3F)c(C(=O)O)s2)cc1,-4.9%,0.0%,39.5*,1.2%,-2.1%,10.8
O=C(Nc1ccc2c(c1)OCO2)O[C@@H]1C[C@H]2CCCC(=O)N3CC[C@@H](C1)[C@@H]23,-8.5%,6.5%,8.1,-5.1%,-14.8%,6.7
Clc1ccc(OCCn2cnc(Cl)c2Cl)cc1,32.2%,1.5%,23.5,-9.8%,0.8%,-1.9
CC(C)(C)c1nnc(NC(=O)Cc2ccccc2[N+](=O)[O-])s1,1.3%,0.2%,12.9,-3.6%,0.6%,-3.4

# Screens from PubChem.
